Results filed as inconclusive are left out. A call without a number means that no potency is given here. Active and inactive are the calls of the source. The call rests on the fitted dose curve; in most records, active means well fitted activation curve with a large enough effect; inconclusive means small, poorly fitted or top-dose-only effect; inactive means no such curve, though single readings can be large or run the other way.
test: qHTS Assay for NPC1 Promoter Activators: Hit Validation Using Renila Luciferase Read-Out for NPC1; details: Huh7 NPC1 promoter-luciferase reporter, luminescence, 24 h; series mostly up to 76.9 µM
Method in brief: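 Luciferase reporter read-out: promoter activation measured by luminescence after 10 min with detection reagent at room temperature. Cells were Huh7 with a stable NPC promoter-luciferase construct, treated 24 h at 37 deg C.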
Potency means the concentration at half of the fitted maximal effect.

For O=C(O)C1=CC[C@@H](c2ccc(Cl)cc2)N(S(=O)(=O)c2ccc(Cl)cc2)[C@H]1c1ccccc1, which Potency is on record?
Its Potency is 14.6 µM (active).

For CCN(Cc1nc2cc(Cl)ccc2c(=O)[nH]1)C(=O)C1CC(=O)N(c2cccc3ccccc23)C1 (centres undefined), which Potency is on record?
The Potency was “inactive”.

With COc1ccc(-n2c(N)c(C(=O)NCc3ccco3)sc2=S)cc1 as the molecule, how does the Potency read?
Its Potency is “inactive”.

With Cc1nc(SCC(=O)NC(=O)NC(C)(C)C)nc(C)c1C as the molecule, how does the Potency read?
The Potency was “inactive”.

For COc1ccc(-c2nnc(SCC(=O)/C(C#N)=C(\C)N)o2)cc1, which Potency is on record?
Its Potency is “inactive”.

With N#CC/C(N)=N/NC(=O)CCCNc1ncc(C(F)(F)F)cc1Cl as the molecule, how does the Potency read?
Its Potency is “inactive”.

With CCC(=O)Nc1cc(-c2cc3ccccc3oc2=O)ccc1OC as the molecule, how does the Potency read?
The Potency was “inactive”.

With Cc1ccc2nc(Nc3ccc(Cl)cc3)c3nncn3c2c1 as the molecule, how does the Potency read?
The Potency was “inactive”.

For NNC(=O)c1cccc(S(=O)(=O)Nc2cc(Cl)ccc2Cl)c1, which Potency is on record?
The Potency was “inactive”.

For COC(=O)c1ccccc1NC(=O)c1ccc(-c2ccc(Br)cc2)o1, which Potency is on record?
The Potency was “inactive”.

Which Potency does the source give for Cc1nc2sc(C(=O)OC(C)C)c(N)c2c(C)c1C here?
Its Potency is “inactive”.

Which Potency does the source give for Brc1ccccc1-c1nnc(CSc2nnc3sc4ccccc4n23)o1 here?
Its Potency is “inactive”.

Which Potency does the source give for CCc1cc(C(=O)Nc2ccccc2)cs1 here?
Its Potency is “inactive”.

Which Potency does the source give for CCCNC(=O)C1CCN(S(=O)(=O)c2ccc3[nH]c(=O)ccc3c2)CC1 here?
The Potency was “inactive”.

For CC(=O)c1cccc(NC(=O)N2CCOCC2)c1, which Potency is on record?
The Potency was “inactive”.

Which Potency does the source give for Cc1cccc(N2CCN(C(=S)c3ccccc3)CC2)c1 here?
Its Potency is “inactive”.

With CCOC(=O)c1cc2sccc2n1CC(=O)N1CCCc2ccccc21 as the molecule, how does the Potency read?
Its Potency is “inactive”.

For CC(=O)Nc1ccc(NC(=O)COc2ncnc3ccccc23)cc1, which Potency is on record?
The Potency was “inactive”.

For C=CCc1ccc(OCCOCCNCCOC)c(OC)c1, which Potency is on record?
Its Potency is “inactive”.

Source: PubChem BioAssay AID720526 (National Center for Advancing Translational Sciences (NCATS), 2013)
